Shown are actives, neighbours in structure and some others; about 9.4% of the full set was active somewhere.
ELG1 repair inh = blocks ELG1-dependent DNA repair in HEK293T cells | HEK293T ELG1-luciferase reporter, luminescence, 16 h; DNA damage induced by 5-fluorouridine | Potency, µM (highest dose often 46.1 µM), for inactives: at the top dose activity change, negative = inhibition, usual class: inhibitors | 330,000 compounds, 2.3% hits | AID 504467; also: % is scaled to controls: 0 for no effect and ±100 for the full control effect; nearly all actives have a fitted effect of over 55% in size
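Quantitative HTS, concentration-response format. 2,000 cells/well co-treated with 5-fluorouridine and compound, 16 hr in 5% CO2 at 37 °C; ONE-Glo luminescence read after 30 min.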
ELG1 genotox = induces genotoxicity in HEK293T cells with luciferase-tagged ELG1. HEK293T ELG1-luciferase reporter, luminescence, 16 h. Potency, µM (titrated, usually from 46 µM), for the others: top-dose activity change, positive = activation, usual class: activators. 330,000 compounds, 1.3% hits; also: % of control where 0% means no effect; nearly all actives have a fitted effect of over 60% in size
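16 hr compound incubation (37 °C, 5% CO2) of HEK293T cells carrying luciferase-tagged ELG1; luciferase then measured by ONE-Glo luminescence after 30 min at RT.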
NPC1 promoter act = activates the NPC1 promoter; Huh7 NPC1 promoter luciferase reporter, 24 h; Potency, µM (titrated, usually from 9.22 µM), for inactives: top-dose activation, usual class: activators; 320,000 compounds, 2.4% hits; also: % of control where 0% means no effect; nearly all actives have a fitted effect of over 60% in size
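Stable NPC1-promoter luciferase Huh7 line; cpd (DMSO) 24 h, 37 °C, 5% CO2; Amplite luciferase reagent 10 min RT; luminescence readout. qHTS format.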
FLuc modulator = firefly luciferase modulation, counter-screen for miR-21 project; purified FLuc, Km substrates, luminescence inhibition; Potency, µM (top dose mostly 57.5 µM), inactives show at the highest dose activity change, negative = inhibition, hits mostly inhibitors; 360,000 compounds, 6.9% hits; AID 588342;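 also: plate controls were vehicle for no effect and reference inhibitor for full effect; nearly all actives have a fitted effect of over 55% in size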
Target sequence (P08659 whole entry, looked up): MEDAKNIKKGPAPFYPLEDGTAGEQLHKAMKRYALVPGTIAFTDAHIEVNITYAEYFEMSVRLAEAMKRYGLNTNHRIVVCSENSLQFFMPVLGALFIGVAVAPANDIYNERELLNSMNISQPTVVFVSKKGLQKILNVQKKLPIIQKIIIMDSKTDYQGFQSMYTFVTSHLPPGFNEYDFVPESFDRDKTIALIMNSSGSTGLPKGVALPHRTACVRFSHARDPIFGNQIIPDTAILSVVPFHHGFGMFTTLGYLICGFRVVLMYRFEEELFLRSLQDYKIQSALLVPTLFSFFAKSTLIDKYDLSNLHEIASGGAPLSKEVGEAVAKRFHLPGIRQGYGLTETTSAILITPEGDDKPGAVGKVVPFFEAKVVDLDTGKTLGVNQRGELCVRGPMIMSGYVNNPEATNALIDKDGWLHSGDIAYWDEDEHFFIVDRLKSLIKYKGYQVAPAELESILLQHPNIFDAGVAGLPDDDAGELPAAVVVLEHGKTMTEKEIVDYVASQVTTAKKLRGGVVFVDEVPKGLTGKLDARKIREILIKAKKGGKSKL
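Purified P. pyralis luciferase, 10 nM final, with Km-level 10 uM D-luciferin and 10 uM ATP in 50 mM Tris acetate pH 7.5, 10 mM Mg acetate, 0.01% Tween-20, 0.05% BSA; 6-point qHTS titration about 60 µM downward; luminescence read.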
SMN2 splice up = SMN2 splice variant enhancement | HEK293 SMN2-luciferase splicing reporter, luminescence, 30-36 h | Potency, µM (titrated, usually from 46.1 µM), for the others: at the top dose activity change, positive = activation, usual class: activators | 210,000 compounds, 2.8% hits | AID 1458; also: % of control where 0% means no effect; nearly all actives have a fitted effect of over 55% in size
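HEK293 cells carry an SMN2 minigene-luciferase reporter in which exon 7 inclusion puts luciferase in frame. Cells were seeded at 2000 cells/well, attached for 10-12 hours, then exposed to compounds for 30-36 hours at 37C before ONE-Glo luminescence.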
Rab9 promoter act = activates the Rab9 promoter; Huh7 Rab9 promoter-luciferase reporter, luminescence, 24 h; Potency, µM (series often up to 9.22 µM), inactives show at the top dose activation, negative = inhibition, actives largely listed as activators; 320,000 compounds, 2.8% hits; AID 485297; also: % of control where 0% means no effect; nearly all actives have a fitted effect of over 60% in size
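Luciferase signal after 10 min detection reagent at ambient indicates Rab9 promoter upregulation; stably transfected Huh7 cells were treated 24 h with compound in DMSO at 37 °C, 5% CO2.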
Numbers without * were called inactive; ? = inconclusive; / = no result shown; [ ] = dose if it differs, or a comment. Calls follow the shape of the dose curve; as a rule, active = well fitted curve in the direction sought with a large enough effect; inconclusive = small, poorly fitted or top-dose-only effect, or another doubt; inactive = no such curve, though single readings can be large; an effect the other way counts as inactive or inconclusive. Potency is read from the fitted curve at half-maximal effect.

SMILES | ELG1 repair inh | ELG1 genotox | NPC1 promoter act | FLuc modulator | SMN2 splice up | Rab9 promoter act
C/C(=N/N=C/c1ccccc1O)c1ccccc1O | ? | 6.5µM* | 25% | 1.1µM* | / | ?
CCCn1c(N)c(C(=O)COC(=O)c2c(C)noc2C)c(=O)n(C)c1=O | 23µM* | -3% | -1% | -4% | -25% | -5%
CC(=NC1CC1)C1=C(O)c2ccccc2C1=O | ? | ? | 24% | 17µM* | 17% | ?
COc1ccc(-c2ccc(SCC(=O)Nc3cccc(C(C)=O)c3)nn2)cc1OC | ? | -15% | 23% | 6µM* | / | 30%
Cc1cccc(Nc2ncc3c(n2)CC(c2ccco2)CC3=O)c1 (centres undefined) | -11% | 0% | -2% | 2% | 10% | 0%
COc1cc(Cl)ccc1OCc1cc(C(=O)N(C)Cc2nnc(C)o2)no1 | ? | ? | 29% | ? | / | 26%
Cc1ccc(Cl)cc1NC(=O)C(Cc1ccccc1)N1C(=O)C2C3CCC(C3)C2C1=O (centres undefined) | ? | -7% | -1% | 2% | -14% | -9%
COc1ccc(NC(=O)c2cc(C)n(Cc3cccs3)c2C)cc1 | ? | ? | 0.56µM* | 0.85µM* | / | 0.32µM*
O=C1c2nc3cc(-c4ccco4)[nH]n3c(=O)c2CN1C1CCCCC1 | ? | ? | 28% | 2.4µM* | / | 14%
COc1ccc(C(=O)Nc2cccc3ccccc23)cc1 | ? | 13% | ? | 19µM* | / | ?
O=C(NCCCO)C(=O)NCC(c1ccc2c(c1)OCO2)N1CCOCC1 (centres undefined) | / | / | / | -5% | / | /
COc1cc2ccccc2cc1C(=O)Nc1ccccc1Cl | ? | ? | ? | 3.4µM* | / | 26%
NC(=O)c1cc2c3ccccc3ccn2c1-c1ccccc1 | ? | 12µM* | -2% | 21µM* | / | -15%
O=C(c1ccc(S(=O)(=O)NCC2CCCO2)cc1)N1CCN(c2cccc(Cl)c2)CC1 (centres undefined) | 9.2µM* | -13% | -7% | 0% | -39% | -27%
O=C(OC1CCOC1=O)c1cc(-c2cccc(Br)c2)nc2ccccc12 (centres undefined) | 5% | 3% | -4% | ? | 14% | -3%
CCCC(=O)Nc1ccc2nn(-c3ccc(CC)cc3)nc2c1 | / | / | / | ? | 14% | /
c1csc(-c2nc(NCC3CCCO3)c3ccccc3n2)c1 (centres undefined) | -21% | -14% | -4% | -1% | / | -7%
CN(C)C(=O)c1cc(-c2ccccc2)no1 | ? | ? | 20% | ? | ? | ?
O=C(NCc1ccco1)c1ccc2ccccc2c1 | ? | 11% | ? | 13µM* | 17% | ?
CCN1c2ccccc2-c2nc(SCC(=O)Nc3cccc(C)c3C)ncc2S1(=O)=O | / | / | / | 2% | / | /
COc1ccc(NC(=O)/C=C/c2ccccc2)cn1 | ? | ? | 3.5µM* | 8.5µM* | 10%[1.84 µM] | 2.5µM*
COc1cccc(N2CCN(C(=O)c3ccc4ccccc4c3)CC2)c1 | 16% | -6% | -2% | -15% | / | 1%
O=C(NNC(=S)Nc1ccc(Br)cc1)c1cccnc1 | 0% | 8% | 1% | ? | / | 9%
CC(=O)Nc1nc(-c2ccc([N+](=O)[O-])cc2)cs1 | 3% | 2% | 18% | 1% | -19% | ?
O=C(NCCOc1ccccc1)c1cncc(Br)c1 | ? | 16µM* | ? | ? | 5% | ?
SMILES | ELG1 repair inh | ELG1 genotox | NPC1 promoter act | FLuc modulator | SMN2 splice up | Rab9 promoter act
Cc1ncc(CO)c(/C=N/NC(=O)c2cc3c(s2)CCCC3)c1O | 3.3µM* | 16% | -33% | ? | -62% | -42%
O=C(N/N=C/c1ccc(Br)o1)c1ccc2c(c1)OCCO2 | ? | ? | 3.2µM* | 6µM* | 11µM* | 3.2µM*
COc1ccc(NC(=O)Nc2ccc(F)cc2F)c(C)c1 | ? | 1% | 11% | -15% | -2% | 14%
O=C(O)c1cccc(-n2cccc2C=C2C(=O)c3ccccc3C2=O)c1 | ? | 9% | -2% | 12µM* | / | -3%
Cc1nc(N/N=C/c2cccc(F)c2)cc(N2CCOCC2)n1 | ? | -9% | -11% | -17% | / | 1%
COCc1cc(=O)n2[nH]c(C)cc2n1 | 18% | -1% | -6% | 9% | -18% | -10%
CCc1cc2c(=O)c(-c3nc4ccccc4n3C)coc2c(CN2CCCCC2C)c1O (centres undefined) | -15% | -7% | -1% | 1% | / | -4%
O=c1cc(COc2ccc(Cl)c(Cl)c2)nc2sccn12 | ? | 13% | ? | -4% | / | 3.2µM*
O=c1[nH]c2ccc(NCc3ccccc3OCc3ccc(Cl)cc3)cc2[nH]1 | 8.2µM* | 4% | -8% | ? | / | -4%
COc1ccccc1Nc1nc(-c2sc(NC(=O)C(C)(C)C)nc2C)cs1 | ? | -8% | -9% | ? | -55% | -10%
O=C(Nc1ccc2c(c1)N(C1CCCC1)C(=O)c1ccccc1S2)c1ccccc1 | / | / | / | 2% | / | /
CC(=O)c1ccc(OC(=O)COc2ccccc2)cc1 | 4% | 24% | 1% | 21µM* | / | 0%
c1ccc(-c2cc3c(N4CCOCC4)ncnc3s2)cc1 | ? | -8% | -3% | -13% | -9% | -6%
Cc1cc(NC(=O)c2ccc3nc(C)sc3c2)no1 | ? | 9.2µM* | 0.89µM* | ? | 4µM* | 1.8µM*
O=C1C(=Cc2cccn2-c2ccc(O)cc2)C(=O)c2ccccc21 | 8% | 1% | -1% | 3.4µM* | 5% | 0%
CCOc1cc(S(=O)(=O)N2CCC(Cc3ccccc3)CC2)c(OCC)cc1-n1cnnn1 | ? | -2% | -2% | 1% | 2% | -2%
O=C(CSc1nnc(SCc2ccc(Cl)cc2)s1)N/N=C/c1c(Cl)cccc1Cl | 13% | 6% | 13% | -9% | -7% | 5%
COc1cccc(C=Nc2cccnc2)c1O | -7% | -2% | 2% | 0% | 6% | 5%
O=C(Oc1ccc2c(c1)OCO2)c1cccs1 | 13% | 5% | 2% | 11µM* | ? | -5%
CC(C)Cn1c(=S)[nH]c2cc(Cl)ccc21 | -11% | -10% | -1% | -10% | 6% | -5%
N/N=C1/c2ccccc2N[C@H]1OC(=O)Nc1cccc(Cl)c1 | / | / | / | / | -8%[9.22 µM] | /
Cc1[nH]n(-c2ccc(Cl)cc2)c(=O)c1/C=N/c1nnc(-c2ccccc2)s1 | ? | 6% | -2% | 19µM* | 19% | 0%
C#CC(C)(CC)NC(=O)Cn1nnc(-c2ccc(OCc3ccccc3F)cc2)n1 (centres undefined) | / | / | / | ? | -32% | /
